Reference: PubChem BioAssay (NCATS)
Values joined by “and” are separate entries in the source; they are usually repeats but may differ in a detail not shown here. Equal values may be shown once. Inconclusive results are not listed. Active and inactive are the calls of the source. Calls follow the shape of the dose curve; as a rule, active = well fitted curve in the direction sought with a large enough effect; inconclusive = small, poorly fitted or top-dose-only effect, or another doubt; inactive = no such curve, though single readings can be large; an effect the other way counts as inactive or inconclusive.

Columns and labels:
TAB109 = assay: qHTS profiling for inhibitors of Plasmodium falciparum proliferation (AID 504749); also: nearly all actives have a fitted effect of over 60% in size; also: potency is read from the fitted curve at half-maximal effect; settings: P. falciparum in erythrocytes, SYBR Green DNA, 72 h; series mostly up to 28.7 µM
How it was run: (§1)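 Infected RBCs, 0.3% parasitemia/2.5% Hct final; cpd 72 h, 37 C, 5% CO2; lysis buffer with saponin/triton/SYBR Green I, o/n RT dark; FI 485/535; norm. to artemisinin (0.29 uM) and DMSO.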

TAB113 = assay: as above; settings: P. falciparum in erythrocytes, SYBR Green DNA, 72 h; series mostly up to 28.7 µM
How it was run: as §1

TAB165 = assay: as above; settings: P. falciparum in erythrocytes, SYBR Green DNA, 72 h; series mostly up to 28.7 µM
How it was run: as §1

W2 = assay: as above; settings: P. falciparum in erythrocytes, SYBR Green DNA, 72 h; series mostly up to 28.7 µM
How it was run: as §1

CRL-7250 [1] = assay: Cytotoxic Profiling of Annotated Libraries Using Quantitative High-Throughput Screening (AID 1296008); settings: Five cell lines viability, CellTiter-Glo ATP luminescence, 48-72 h; max response: hits give low values; also: nearly all actives have a fitted effect of over 60% in size; also: potency is read from the fitted curve at half-maximal effect; as to max response: % is scaled to controls: 0 for no effect and ±100 for the full control effect
How it was run: (§2)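 Cytotoxicity was measured as CellTiter-Glo ATP luminescence, read after 10 min at room temperature. Compound treatment of the cells lasted 48 or 72 hr at 37 degrees Celsius in a qHTS format.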

HEK293 = assay: as above; settings: Five cell lines viability, CellTiter-Glo ATP luminescence, 48-72 h; max response: hits give low values
How it was run: as §2

HaCat [2] = assay: as above; settings: Five cell lines viability, CellTiter-Glo ATP luminescence, 48-72 h; max response: hits give low values
How it was run: as §2

KB-3-1 = assay: as above; settings: Five cell lines viability, CellTiter-Glo ATP luminescence, 48-72 h; max response: hits give low values
How it was run: as §2

NIH3T3 [3] = assay: as above; settings: Five cell lines viability, CellTiter-Glo ATP luminescence, 48-72 h; max response: hits give low values
How it was run: as §2

HEK293T = assay: qHTS assay to identify novel small-molecules to repurpose for Merkel cell carcinoma treatment (AID 1296009); settings: MCC and control cell lines, CellTiter-Glo viability, 72 h; at 44.8 µM (top of the series); also: nearly all actives have a fitted effect of over 60% in size; also: potency is read from the fitted curve at half-maximal effect
How it was run: (§3)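 72 hr, 37 degree celsius; NPC 8-pt / MIPE 11-pt dose response; compound pinned in DMSO; CellTiter-Glo, 10 min RT, luminescence; normalized to no-cell and DMSO controls.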

MCC-13 = assay: as above; settings: MCC and control cell lines, CellTiter-Glo viability, 72 h; series mostly up to 46 µM
How it was run: as §3

MKL-1 = assay: as above; settings: MCC and control cell lines, CellTiter-Glo viability, 72 h; series mostly up to 46 µM
How it was run: as §3

NIH3T3 [4] = assay: as above; settings: MCC and control cell lines, CellTiter-Glo viability, 72 h; at 44.8 µM (top of the series) unless noted
How it was run: as §3

UISO = assay: as above; settings: MCC and control cell lines, CellTiter-Glo viability, 72 h; series mostly up to 46 µM
How it was run: as §3

WaGa = assay: as above; settings: MCC and control cell lines, CellTiter-Glo viability, 72 h; series mostly up to 46 µM
How it was run: as §3

C33A = assay: Primary qHTS to identify gynecologic anti-cancer compounds using libraries of approved drugs and bioactive compounds (AID 1345084); settings: Gynecologic cancer cell panel viability, ATPlite luminescence, 48 h; series mostly up to 57.5 µM; also: % is scaled to controls: 0 for no effect and ±100 for the full control effect; nearly all actives have a fitted effect of over 55% in size
How it was run: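 In this quantitative HTS, cell killing is estimated from loss of ATP-dependent luciferase light. Cells see five compound concentrations over a 48 h exposure.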

CRL-7250 [5] = assay: qHTS assay to identify novel small-molecules to repurpose for Merkel cell carcinoma treatment (AID 1296009); settings: MCC and control cell lines, CellTiter-Glo viability, 72 h; series mostly up to 44.8 µM; also: nearly all actives have a fitted effect of over 60% in size; also: potency is read from the fitted curve at half-maximal effect
How it was run: as §3

MKL-2 = assay: as above; settings: MCC and control cell lines, CellTiter-Glo viability, 72 h; series mostly up to 46 µM
How it was run: as §3

HACAT [6] = assay: as above; settings: MCC and control cell lines, CellTiter-Glo viability, 72 h; at 44.8 µM (top of the series) unless noted
How it was run: as §3

MCC-26 = assay: as above; settings: MCC and control cell lines, CellTiter-Glo viability, 72 h; series mostly up to 46 µM
How it was run: as §3

O=[N+]([O-])c1cc([As](=O)(O)O)ccc1O
inactive: max response (CRL-7250 [1]) -0.161% | outcome (HEK293) | max response (HaCat [2]) -8.07% | max response (KB-3-1) -14.1% | outcome (NIH3T3 [3]) | outcome (HEK293T) | Potency (MCC-13) | Potency (MKL-1) | outcome (NIH3T3 [4]) | Potency (UISO) | Potency (WaGa) | Potency (C33A)
active: Potency (TAB109) 3.16 µM | Potency (TAB113) 3.16 µM | Potency (TAB165) 3.55 µM | Potency (W2) 2.56 µM

CC(C)=CC1C(C(=O)OCc2cccc(Oc3ccccc3)c2)C1(C)C (stereo not drawn)
inactive: Potency (TAB109) | Potency (TAB113) | Potency (TAB165) | outcome (CRL-7250 [1]) | max response (HaCat [2]) 2.03% | max response (KB-3-1) 3.42% | outcome (NIH3T3 [3]) | outcome (CRL-7250 [5]) | outcome (HEK293T) | Potency (MCC-13) | Potency (MKL-1) | Potency (MKL-2) | outcome (NIH3T3 [4]) | Potency (UISO) | Potency (WaGa) | Potency (C33A)

c1ccc2c(c1)OCC(C1=NCCN1)O2 (stereo not drawn)
inactive: Potency (TAB109) | Potency (TAB113) | Potency (TAB165) | max response (KB-3-1) 29.1%
active: Potency (CRL-7250 [1]) 23.7 µM | Potency (HEK293) 18.8 µM | Potency (NIH3T3 [3]) 15 µM | Potency (MKL-1) 26.6 µM | Potency (MKL-2) 5.96 µM

COC[C@H]1OC(=O)c2coc3c2[C@@]1(C)C1=C(C3=O)C2CCC(=O)[C@@]2(C)C[C@H]1OC(C)=O (stereo partly drawn)
inactive: max response (CRL-7250 [1]) -6.6% | max response (HaCat [2]) -21.4% | outcome (HaCat [2]) | max response (KB-3-1) -5.47% | outcome (KB-3-1) | outcome (HACAT [6]) | Potency (MCC-13) | Potency (MCC-26) | Potency (UISO) | Potency (C33A)
active: Potency (MKL-1) 11.8 µM | Potency (MKL-2) 7.43 µM | Potency (WaGa) 8.33 µM

Cc1ccc(S(=O)(=O)NC(=O)NN2CCCCCC2)cc1
inactive: outcome (CRL-7250 [5])

C[C@]12CCC(=O)C(O)=C1CC[C@@H]1[C@@H]2CC[C@]2(C)C(=O)CC[C@@H]12
inactive: max response (CRL-7250 [1]) -13.2% | max response (HaCat [2]) -15.5% | max response (KB-3-1) -15.7% | max response (NIH3T3 [3]) -5.78% | Potency (MCC-13) | Potency (MKL-1) | Potency (MKL-2) | Potency (UISO) | Potency (WaGa) | Potency (C33A)

Fc1ccc(C(OCCN2CCN(CCCc3ccccc3)CC2)c2ccc(F)cc2)cc1
active: Potency (TAB109) 7.94 µM | Potency (TAB113) 8.91 µM | Potency (TAB165) 4.47 µM | Potency (W2) 4.26 µM | Potency (CRL-7250 [1]) 13.2 µM | Potency (KB-3-1) 23.1 µM | Potency (MKL-1) 9.44 µM | Potency (MKL-2) 23.5 µM and 4.73 µM | Potency (UISO) 23.7 µM | Potency (WaGa) 8.41 µM

Cc1ncc(CNC(=O)N(CCCl)N=O)c(N)n1
inactive: Potency (TAB109) | Potency (TAB113) | Potency (TAB165) | Potency (W2) | max response (CRL-7250 [1]) 0.0102% | max response (KB-3-1) 2.09% | max response (NIH3T3 [3]) -2.43% | Potency (MCC-13) | Potency (MCC-26) | Potency (MKL-1) | Potency (MKL-2) | Potency (UISO) | Potency (WaGa) | Potency (C33A)

c1ccc(C2CC2)c(OCC2=NCCN2)c1
inactive: Potency (TAB109) | Potency (TAB113) | Potency (TAB165) | max response (HEK293) -2.25% | outcome (HaCat [2]) | max response (KB-3-1) 1.77% | max response (NIH3T3 [3]) -5.7% | outcome (HACAT [6]) | Potency (MCC-13) | Potency (MCC-26) | Potency (MKL-1) | Potency (MKL-2) | Potency (UISO) | Potency (WaGa) | Potency (C33A)
active: Potency (W2) 13.5 µM

CNC(=O)N1N=C(c2ccc(N)cc2)c2cc3c(cc2CC1C)OCO3 (stereo not drawn)
inactive: max response (HaCat [2]) -13.3% and -0.52% | max response (NIH3T3 [3]) -39.3% | Potency (MKL-1) | Potency (C33A)
active: Potency (HEK293) 23.1 µM | Potency (MKL-2) 7.43 µM | Potency (WaGa) 16.6 µM

COC[C@@H](NC(C)=O)C(=O)NCc1ccccc1
inactive: outcome (HaCat [2]) | max response (KB-3-1) 8.88% | max response (NIH3T3 [3]) 2.94% | outcome (HACAT [6]) | Potency (MCC-13) | Potency (MCC-26) | Potency (MKL-1) | Potency (MKL-2) | Potency (UISO) | Potency (WaGa) | Potency (C33A)

COc1ccccc1N1CCNCC1
inactive: Potency (TAB109) | Potency (TAB113) | Potency (TAB165) | Potency (W2) | outcome (HEK293) | outcome (HaCat [2]) | max response (KB-3-1) -11% | max response (NIH3T3 [3]) -4.83% | outcome (HACAT [6]) | outcome (HEK293T) | Potency (MCC-13) | Potency (MCC-26) | Potency (MKL-1) | Potency (MKL-2) | Potency (UISO) | Potency (WaGa) | Potency (C33A)

CNS(=O)(=O)Cc1ccc2[nH]cc(CCN(C)C)c2c1
inactive: outcome (CRL-7250 [5])

CO[C@]12CC[C@@]3(C[C@@H]1[C@](C)(O)C(C)(C)C)[C@@H]1Cc4ccc(O)c5c4[C@@]3(CCN1CC1CC1)[C@H]2O5
active: Potency (HEK293) 21.5 µM | Potency (MCC-13) 53.9 µM | Potency (MKL-2) 34 µM | Potency (UISO) 24.1 µM

CNS(=O)(=O)CCc1ccc2[nH]cc(C3CCN(C)CC3)c2c1
inactive: outcome (CRL-7250 [5])

CCN(CC)CCOC(=O)C(O)(c1ccccc1)c1ccccc1
inactive: Potency (TAB109) | Potency (TAB113) | Potency (TAB165) | max response (CRL-7250 [1]) -0.239% | max response (HaCat [2]) -11% | max response (KB-3-1) -1.34% | outcome (NIH3T3 [3]) | Potency (MCC-13) | Potency (MKL-1) | Potency (MKL-2) | outcome (NIH3T3 [4]) | Potency (UISO) | Potency (WaGa) | Potency (C33A)

O=C1NCN(c2ccccc2)C12CCN(CC1COc3ccccc3O1)CC2 (stereo not drawn)
inactive: Potency (TAB109) | Potency (TAB113) | Potency (TAB165) | max response (CRL-7250 [1]) -15.4% | max response (HaCat [2]) 4.17% | max response (KB-3-1) -9.57% | max response (NIH3T3 [3]) -1.57% | Potency (MCC-13) | Potency (MKL-1) | Potency (MKL-2) | Potency (UISO) | Potency (WaGa) | Potency (C33A)
